Data taken from article PMC7862700, “An all-to-all approach to the identification of sequence-specific readers for epigenetic DNA modifications on cytosine”.

Columns and labels:
Experiment in all cases: DAPPL (digital affinity profiling via proximity ligation, sequencing); 10 mM Tris-HCl pH 7.5, 50 mM NaCl, 1 mM DTT, 4% glycerol, room temperature, 30 min; GST-TFs on glutathione beads, 16-mer random dsDNA library, 0.1% formaldehyde crosslink after washing; high values mean tight binding
Settings in all cases: protein: recombinant; tags: N-terminal GST; dsDNA, one strand shown
FLI1 = molecular target: T1, FLI1 (Homo sapiens, UniProt Q01543 1-452)
T1 sequence: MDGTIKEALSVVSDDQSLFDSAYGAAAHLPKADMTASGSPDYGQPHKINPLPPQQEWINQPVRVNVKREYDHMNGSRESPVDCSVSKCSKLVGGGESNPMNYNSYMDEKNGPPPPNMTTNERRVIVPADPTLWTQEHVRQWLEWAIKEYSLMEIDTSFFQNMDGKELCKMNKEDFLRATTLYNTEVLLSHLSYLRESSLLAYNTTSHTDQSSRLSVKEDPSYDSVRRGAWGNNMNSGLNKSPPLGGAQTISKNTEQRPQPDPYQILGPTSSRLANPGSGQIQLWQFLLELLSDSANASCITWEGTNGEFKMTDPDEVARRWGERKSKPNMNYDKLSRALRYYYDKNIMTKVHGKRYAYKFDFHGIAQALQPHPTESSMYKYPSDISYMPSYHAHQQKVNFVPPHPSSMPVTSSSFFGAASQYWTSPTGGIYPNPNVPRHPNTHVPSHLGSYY
Method in brief: (§1)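 After expression in yeast as GST fusions, human transcription factors were bound to glutathione beads, DNA-barcoded and mixed with a tag-only sample. The pools were incubated with 200 nmole of a 16-mer random double-stranded DNA library in Tris/NaCl/DTT/glycerol buffer (30 min, room temperature), washed and crosslinked with 0.1% formaldehyde. Proximity ligation with BsaI/T4 ligase ran for 1 h at 37 °C, before PCR amplification and sequencing on an Illumina NextSeq500. Binding signal is a hexamer's read frequency for a factor divided by its frequency for the tag-only sample.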

ELK1 = molecular target: T2, ELK1 (Homo sapiens, UniProt P19419 1-428)
T2 sequence: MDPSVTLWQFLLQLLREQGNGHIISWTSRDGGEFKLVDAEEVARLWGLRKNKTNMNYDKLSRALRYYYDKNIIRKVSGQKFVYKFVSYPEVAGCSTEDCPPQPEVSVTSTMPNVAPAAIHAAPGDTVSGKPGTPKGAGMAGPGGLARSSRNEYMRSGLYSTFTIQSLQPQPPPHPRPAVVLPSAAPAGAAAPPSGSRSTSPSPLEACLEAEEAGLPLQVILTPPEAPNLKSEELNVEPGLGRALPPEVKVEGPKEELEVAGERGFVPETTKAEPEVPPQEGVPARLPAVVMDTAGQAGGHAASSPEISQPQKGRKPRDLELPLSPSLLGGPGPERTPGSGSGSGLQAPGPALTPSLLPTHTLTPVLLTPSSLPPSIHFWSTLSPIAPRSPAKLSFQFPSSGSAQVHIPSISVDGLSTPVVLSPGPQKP
Method in brief: as §1

GABPA = molecular target: T3, GABPA (Homo sapiens, UniProt Q06546 1-454)
T3 sequence: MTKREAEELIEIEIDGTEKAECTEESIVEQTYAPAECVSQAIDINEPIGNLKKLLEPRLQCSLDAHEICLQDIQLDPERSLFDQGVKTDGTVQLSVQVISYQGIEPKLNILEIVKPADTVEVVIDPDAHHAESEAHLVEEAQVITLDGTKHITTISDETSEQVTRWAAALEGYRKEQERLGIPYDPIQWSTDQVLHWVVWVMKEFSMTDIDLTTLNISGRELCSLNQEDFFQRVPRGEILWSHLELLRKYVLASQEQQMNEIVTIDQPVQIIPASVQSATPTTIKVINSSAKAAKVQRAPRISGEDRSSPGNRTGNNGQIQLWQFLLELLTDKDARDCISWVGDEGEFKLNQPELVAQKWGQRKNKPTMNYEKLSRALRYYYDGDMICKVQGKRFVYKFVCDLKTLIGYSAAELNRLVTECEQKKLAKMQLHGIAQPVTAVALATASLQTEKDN
Method in brief: as §1

ERG = molecular target: T4, ERG (Homo sapiens, UniProt P11308 1-479)
T4 sequence: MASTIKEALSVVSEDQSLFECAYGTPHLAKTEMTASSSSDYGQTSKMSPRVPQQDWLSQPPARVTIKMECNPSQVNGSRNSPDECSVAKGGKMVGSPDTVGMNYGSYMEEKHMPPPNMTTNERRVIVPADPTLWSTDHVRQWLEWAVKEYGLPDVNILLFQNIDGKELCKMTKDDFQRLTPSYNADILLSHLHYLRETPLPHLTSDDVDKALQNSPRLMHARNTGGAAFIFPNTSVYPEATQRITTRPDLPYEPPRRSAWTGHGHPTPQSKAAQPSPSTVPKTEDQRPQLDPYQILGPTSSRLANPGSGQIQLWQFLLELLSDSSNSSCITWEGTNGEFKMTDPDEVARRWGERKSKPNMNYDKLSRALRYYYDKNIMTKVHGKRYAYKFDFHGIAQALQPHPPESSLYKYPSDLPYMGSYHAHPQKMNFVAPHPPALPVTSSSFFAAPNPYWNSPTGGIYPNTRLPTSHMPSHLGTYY
Method in brief: as §1

ELF1 = ELF1 (Homo sapiens, UniProt P32519 1-619)
Method in brief: as §1

EHF = molecular target: T5, EHF (Homo sapiens, UniProt Q9NZC4 1-300)
T5 sequence: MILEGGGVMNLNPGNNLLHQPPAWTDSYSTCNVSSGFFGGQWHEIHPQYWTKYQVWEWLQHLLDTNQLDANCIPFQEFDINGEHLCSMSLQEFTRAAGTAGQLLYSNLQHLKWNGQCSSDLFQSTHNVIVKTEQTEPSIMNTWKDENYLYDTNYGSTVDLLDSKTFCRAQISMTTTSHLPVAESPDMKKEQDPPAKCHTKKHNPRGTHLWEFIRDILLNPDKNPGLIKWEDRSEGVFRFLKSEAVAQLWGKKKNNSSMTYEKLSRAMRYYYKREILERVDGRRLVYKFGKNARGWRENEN
Method in brief: as §1

SPI1 = SPI1 (Homo sapiens, UniProt P17947 1-270)
Method in brief: as §1

SPIB = SPIB (Homo sapiens, UniProt Q01892 1-262)
Method in brief: as §1

ELK3 = molecular target: T6, ELK3 (Homo sapiens, UniProt P41970 1-407)
T6 sequence: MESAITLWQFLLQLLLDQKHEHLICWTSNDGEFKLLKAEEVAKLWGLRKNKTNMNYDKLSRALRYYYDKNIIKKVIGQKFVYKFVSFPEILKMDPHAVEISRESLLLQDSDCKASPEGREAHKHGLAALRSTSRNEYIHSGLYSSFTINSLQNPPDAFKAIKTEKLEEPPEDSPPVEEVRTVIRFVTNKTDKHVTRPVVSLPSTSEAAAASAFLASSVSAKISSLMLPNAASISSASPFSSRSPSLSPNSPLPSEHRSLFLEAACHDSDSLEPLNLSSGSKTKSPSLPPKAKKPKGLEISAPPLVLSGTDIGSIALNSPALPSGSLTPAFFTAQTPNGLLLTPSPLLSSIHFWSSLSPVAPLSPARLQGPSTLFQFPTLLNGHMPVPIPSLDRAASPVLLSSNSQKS
Method in brief: as §1

Sequence of ELF1 (P32519 whole entry): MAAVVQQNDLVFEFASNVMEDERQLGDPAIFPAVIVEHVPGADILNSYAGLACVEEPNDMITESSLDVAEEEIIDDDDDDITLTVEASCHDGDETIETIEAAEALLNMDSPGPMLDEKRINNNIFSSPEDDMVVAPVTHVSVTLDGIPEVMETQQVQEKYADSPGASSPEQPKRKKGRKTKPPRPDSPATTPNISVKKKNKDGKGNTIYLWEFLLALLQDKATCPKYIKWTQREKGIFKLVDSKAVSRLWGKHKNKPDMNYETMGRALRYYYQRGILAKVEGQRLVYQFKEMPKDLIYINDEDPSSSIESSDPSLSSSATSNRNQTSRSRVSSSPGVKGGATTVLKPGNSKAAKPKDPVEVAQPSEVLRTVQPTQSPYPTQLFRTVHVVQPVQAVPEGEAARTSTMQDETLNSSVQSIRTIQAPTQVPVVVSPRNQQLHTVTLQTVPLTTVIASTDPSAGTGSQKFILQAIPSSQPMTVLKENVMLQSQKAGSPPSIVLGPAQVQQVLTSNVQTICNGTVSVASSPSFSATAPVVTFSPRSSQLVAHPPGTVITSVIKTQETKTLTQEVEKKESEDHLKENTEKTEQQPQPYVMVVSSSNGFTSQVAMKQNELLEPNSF
Sequence of SPIB (Q01892 whole entry): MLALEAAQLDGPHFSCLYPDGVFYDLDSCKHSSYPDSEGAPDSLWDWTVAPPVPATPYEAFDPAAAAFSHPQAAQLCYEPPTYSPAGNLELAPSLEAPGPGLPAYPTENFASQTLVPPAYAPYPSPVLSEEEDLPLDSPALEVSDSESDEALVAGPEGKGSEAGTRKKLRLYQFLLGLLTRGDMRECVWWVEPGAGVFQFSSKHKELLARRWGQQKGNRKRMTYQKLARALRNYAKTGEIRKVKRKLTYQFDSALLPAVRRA

Sequence	binding signal (FLI1)	binding signal (ELK1)	binding signal (GABPA)	binding signal (ERG)	binding signal (ELF1)	binding signal (EHF)	binding signal (SPI1)	binding signal (SPIB)	binding signal (ELK3)
TACTTT	1.32 fold enrichment (6-mer frequency, TF over GST control)	1.48 fold enrichment (6-mer frequency, TF over GST control)	1.41 fold enrichment (6-mer frequency, TF over GST control)	1.29 fold enrichment (6-mer frequency, TF over GST control)	1.34 fold enrichment (6-mer frequency, TF over GST control)	1.39 fold enrichment (6-mer frequency, TF over GST control)	1.25 fold enrichment (6-mer frequency, TF over GST control)	1.36 fold enrichment (6-mer frequency, TF over GST control)	1.11 fold enrichment (6-mer frequency, TF over GST control)
ATTATA	1.24 fold enrichment (6-mer frequency, TF over GST control)	1.32 fold enrichment (6-mer frequency, TF over GST control)	1.21 fold enrichment (6-mer frequency, TF over GST control)	1.25 fold enrichment (6-mer frequency, TF over GST control)	1.31 fold enrichment (6-mer frequency, TF over GST control)	1.29 fold enrichment (6-mer frequency, TF over GST control)	1.2 fold enrichment (6-mer frequency, TF over GST control)	1.37 fold enrichment (6-mer frequency, TF over GST control)	1.28 fold enrichment (6-mer frequency, TF over GST control)
TGCTAG	1.11 fold enrichment (6-mer frequency, TF over GST control)	1.08 fold enrichment (6-mer frequency, TF over GST control)	1.08 fold enrichment (6-mer frequency, TF over GST control)	1.11 fold enrichment (6-mer frequency, TF over GST control)	1.16 fold enrichment (6-mer frequency, TF over GST control)	1.1 fold enrichment (6-mer frequency, TF over GST control)	1.2 fold enrichment (6-mer frequency, TF over GST control)	1.19 fold enrichment (6-mer frequency, TF over GST control)	1.03 fold enrichment (6-mer frequency, TF over GST control)
TTCTAC	1.39 fold enrichment (6-mer frequency, TF over GST control)	1.43 fold enrichment (6-mer frequency, TF over GST control)	1.59 fold enrichment (6-mer frequency, TF over GST control)	1.53 fold enrichment (6-mer frequency, TF over GST control)	1.55 fold enrichment (6-mer frequency, TF over GST control)	1.49 fold enrichment (6-mer frequency, TF over GST control)	1.46 fold enrichment (6-mer frequency, TF over GST control)	1.6 fold enrichment (6-mer frequency, TF over GST control)	1.44 fold enrichment (6-mer frequency, TF over GST control)
ACCAAT	1.35 fold enrichment (6-mer frequency, TF over GST control)	1.34 fold enrichment (6-mer frequency, TF over GST control)	1.4 fold enrichment (6-mer frequency, TF over GST control)	1.29 fold enrichment (6-mer frequency, TF over GST control)	1.34 fold enrichment (6-mer frequency, TF over GST control)	1.28 fold enrichment (6-mer frequency, TF over GST control)	1.3 fold enrichment (6-mer frequency, TF over GST control)	1.35 fold enrichment (6-mer frequency, TF over GST control)	1.34 fold enrichment (6-mer frequency, TF over GST control)
TCGACA	1.38 fold enrichment (6-mer frequency, TF over GST control)	1.27 fold enrichment (6-mer frequency, TF over GST control)	1.43 fold enrichment (6-mer frequency, TF over GST control)	1.35 fold enrichment (6-mer frequency, TF over GST control)	1.38 fold enrichment (6-mer frequency, TF over GST control)	1.21 fold enrichment (6-mer frequency, TF over GST control)	1.28 fold enrichment (6-mer frequency, TF over GST control)	1.25 fold enrichment (6-mer frequency, TF over GST control)	1.35 fold enrichment (6-mer frequency, TF over GST control)
CCGAAC	1.26 fold enrichment (6-mer frequency, TF over GST control)	1.21 fold enrichment (6-mer frequency, TF over GST control)	1.29 fold enrichment (6-mer frequency, TF over GST control)	1.21 fold enrichment (6-mer frequency, TF over GST control)	1.26 fold enrichment (6-mer frequency, TF over GST control)	1.32 fold enrichment (6-mer frequency, TF over GST control)	1.25 fold enrichment (6-mer frequency, TF over GST control)	1.2 fold enrichment (6-mer frequency, TF over GST control)	1.33 fold enrichment (6-mer frequency, TF over GST control)
CTGCTG	1.15 fold enrichment (6-mer frequency, TF over GST control)	1.26 fold enrichment (6-mer frequency, TF over GST control)	1.27 fold enrichment (6-mer frequency, TF over GST control)	1.11 fold enrichment (6-mer frequency, TF over GST control)	1.4 fold enrichment (6-mer frequency, TF over GST control)	1.39 fold enrichment (6-mer frequency, TF over GST control)	1.24 fold enrichment (6-mer frequency, TF over GST control)	1.04 fold enrichment (6-mer frequency, TF over GST control)	1.3 fold enrichment (6-mer frequency, TF over GST control)
